In the library only some 4.8% were active in any assay of this set; here they are far more common.
tim23-1 inh = growth inhibitors of tim23-1 mutant yeast, primary screen, luminescence, uHTS | S. cerevisiae tim23-1 growth, BacTiter-Glo luminescence, 24 h | inhibition, % at 20 µM | hit rate 1.3% among 330,000 | AID 463212, 2010;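 active = growth inhibition of the mutant yeast at or above 50%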;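 also: temperature-sensitive mutant grown at 25 °C; plate controls were DMSO-treated mutant yeast for no effect and medium wells lacking yeast for full effect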
PfHsp90 yeast 2 = growth inhibition of PfHsp90-expressing yeast, primary screen, antimalarial PfHsp90 inhibitor project, S. cerevisiae, BacTiter-Glo luminescence, single point, set 2. BacTiter-Glo ATP, 48 h; yeast lacking PDR1 and PDR3 efflux regulators. AID 504621, 2011. inhibition, % at 9.4 µM. hit rate 0.32% among 310,000;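 active = every replicate shows inhibition above about 80%, whatever the replicate mean, limit read from the data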;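 also: 0% = DMSO neutral controls and 100% = 20 µM radicicol positive controls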
tim10-1 inh = growth inhibitors of tim10-1 mutant yeast, primary screen, luminescence, uHTS | S. cerevisiae tim10-1 ts strain growth, BacTiter-Glo, 24 h | inhibition, % at 20 µM | hit rate 2.2% among 330,000 | AID 463190, 2010;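 active = inhibition of at least 40%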;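 also: mutant grown at 25 °C; 0% = DMSO wells with yeast and 100% = wells holding no yeast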
NALP1 yeast inh = NALP1 inflammasome inhibitors in reconstituted yeast, colorimetric, S. cerevisiae, triplicate retest | AID 2071, 2009 | inhibition, % at 10 µM | hit rate 0.61% among 280,000 | S. cerevisiae NALP1/ASC/caspase-1 growth, X-gal OD620, 72 h; in the data active = inhibition mostly above about 24%, no sharp cut-off; inactive = mostly below about 32%
TIM10 inh = growth inhibitors of isogenic TIM10 control yeast, primary screen, counter-screen for tim10-1 yeast inhibitor project, luminescence, uHTS. inhibition, % at 10 µM. S. cerevisiae TIM10 strain growth, BacTiter-Glo luminescence, 24 h. hit rate 1.4% among 330,000. AID 463195, 2010;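 active = inhibition of 40% or more at the single tested concentration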;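 also: wild-type TIM10 isogenic control strain grown at permissive 25 °C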
SKKanGAS inh = S. pyogenes SKKanGAS growth inhibitors in kanamycin, primary screen, streptokinase expression inhibitor project, SKKanGAS strain, BacTiter-Glo luminescence. 6 h. inhibition, % at 7.5 µM. hit rate 1.3% among 300,000. AID 1662, 2009;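 active = mean replicate score, as percent of positive control median, at least 50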;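 also: strain carries kanamycin resistance gene driven by streptokinase promoter and grows in 40 µg/ml kanamycin; loss of luminescence reflects streptokinase promoter inhibition or plain growth inhibition; 0% = median of DMSO wells and 100% = positive control at its reference dose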
tim10-1 confirm = growth inhibitors of tim10-1 mutant yeast, confirmation, single concentration, luminescence, S. cerevisiae | inhibition, % at 20 µM | S. cerevisiae tim10-1 ts strain growth, BacTiter-Glo, 24 h | shares compounds with tim10-1 inh | hit rate 56% among 7,400;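 active = inhibition of yeast growth at or above a set limit in either of two repeat tests at 20 µM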;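 also: tim10-1 mutant grown at permissive 25 °C to find synthetic lethal compounds; 0% = DMSO yeast wells and 100% = medium wells without yeast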
* = called active by the depositor; / = not tested or not shown.

SMILES | tim23-1 inh | PfHsp90 yeast 2 | tim10-1 inh | NALP1 yeast inh | TIM10 inh | SKKanGAS inh | tim10-1 confirm
Cn1c(N)c(C(=O)COC(=O)C2CCC(C(C)(C)C)CC2)c(=O)n(C)c1=O (stereo not given) | 19 | / | 42* | 36 | 10 | 4 | 26
CC(C)NS(=O)(=O)c1ccc(OCC(=O)N2CCN(c3ccccc3)CC2)cc1 | -10 | 12 | 16 | 10 | 11 | -7 | /
O=C1CC(N2CCCCCC2)C(=O)N1c1ccc(F)cc1 (stereo not given) | 33 | / | 54* | 37* | 39 | 0 | 45*
Cc1ccc(S(=O)(=O)N(C)CC(=O)O/N=C(\N)c2cccc(Br)c2)cc1 | 26 | -18 | 50* | 6 | 24 | 0 | 52*
Brc1cc(Br)c2nc(-c3cccs3)ccc2c1 | 5 | -1 | 15 | 2 | 3 | 11 | /
O=C(CSCc1cnn(-c2ccccc2)c1-n1cccc1)NCc1cccs1 | 14 | 5 | 8 | 16 | 8 | 3 | /
CCOC(=O)c1ccc(N2C(=O)CC(N3CCC(Nc4ccc(F)cc4)CC3)C2=O)cc1 (stereo not given) | 15 | 128* | 57* | -3 | 35 | -5 | 50*
O=C(CSc1nncs1)N1c2ccccc2Sc2ccccc21 | 13 | -6 | 3 | -10 | -13 | 3 | /
Cc1ccc(NC(=O)CN(c2ccc(Cl)cc2)S(=O)(=O)c2cc([N+](=O)[O-])ccc2Cl)c(C)c1 | 34 | 23 | 44* | 21 | 4 | 33 | 23
Cc1cccc(C(=O)CC(=O)c2cc(Cl)ccc2O)c1 | 41 | 19 | 47* | 22 | 29 | 94* | 63*
Cc1[nH]n(-c2ccc([N+](=O)[O-])cc2)c(=O)c1C=NCCN1CCN(C(=O)c2cccc(F)c2)CC1 | 38 | 84* | 42* | 11 | 23 | 24 | 48*
CN(N)c1nc2ccccc2nc1C(F)(F)F | 16 | 3 | 11 | 9 | 7 | -12 | /
COc1ccc(/C(N)=N/OC(=O)CCC2CCCC2)cc1OC | 20 | -30 | 46* | -9 | 9 | 2 | 37*
O=C(COC(=O)CCS(=O)(=O)c1ccccc1)Nc1cc(S(=O)(=O)N2CCCCC2)ccc1Cl | 38 | / | 40* | / | 27 | -4 | 42*
O=C(Nc1ccc(NC(=O)c2cccs2)cc1)c1cccs1 | -3 | 10 | -45 | 6 | -7 | -1 | /
CSc1cccc(NC(=O)c2ccc(CN3CCc4ccccc4C3)cc2)c1 | 4 | 3 | 9 | 7 | 16 | 13 | /
COc1ccc(/C=C(\C#N)C(=O)NCC2CCCO2)cc1OC (stereo not given) | 46 | / | 40* | 23 | 23 | -13 | 11
O=C(CCN=C1NS(=O)(=O)c2ccccc21)OCc1c(F)c(F)c(F)c(F)c1F | 12 | -10 | 6 | / | 7 | / | /
Cc1ccc2c(c1)-c1nc3ccccc3cc1C2=NC1CCCCC1 | / | 26 | / | 7 | / | / | /
N/C(=N\OC(=O)c1cccc2ccccc12)c1cccnc1 | 26 | 5 | 62* | 22 | 34 | -6 | 65*
Cc1ccc(C2CC2C(=O)NNC(=S)Nc2cccc(C)c2)cc1 (stereo not given) | 23 | / | 49* | -11 | 32 | -4 | 16
Cc1cc(=O)n(-c2ccc3ccccc3n2)[nH]1 | 12 | -15 | 54* | 8 | 13 | 2 | 19
CCCC(=O)N/C(N)=N/c1nc(C)c2cc(C)ccc2n1 | 19 | / | 28 | 7 | 26 | 14 | /
CC(=O)N1c2ccc(S(=O)(=O)NCC3CCC(C(=O)Nc4cc(C)ccn4)CC3)cc2CC1C (stereo not given) | 13 | -1 | 16 | 16 | 13 | 10 | /
Nc1ccc(-c2nc3ccc(N)cc3[nH]2)cc1 | 10 | 11 | -19 | -11 | 9 | -4 | /
SMILES | tim23-1 inh | PfHsp90 yeast 2 | tim10-1 inh | NALP1 yeast inh | TIM10 inh | SKKanGAS inh | tim10-1 confirm
COc1ccccc1OC(=O)c1cc2ccccc2oc1=O | 26 | -5 | 8 | -11 | -4 | 5 | /
COc1ccccc1-c1ccc(/C=C2/C=C(CC(C)C)OC2=O)o1 | 31 | 6 | 42* | 17 | 22 | 1 | 36*
N#C/C(=C\c1ccc(-c2ccc(Br)cc2)o1)C(=O)NCCc1c[nH]c2ccccc12 | 14 | -36 | 41* | 22 | 37 | / | 21
N#Cc1c(NC(=O)c2ccc(Cn3cc(Br)cn3)o2)sc2c1CCCCCC2 | 27 | 9 | 41* | 27 | 27 | 43 | 32*
COCCn1nnnc1C(CC(C)C)N1CCN(c2nc3ccccc3s2)CC1 (stereo not given) | 37 | 2 | 44* | 5 | 25 | -1 | 32*
CCCCC(CC(O)COCC(C)C)C(=O)NNC(=S)Nc1ccccc1 (stereo not given) | 14 | -2 | 23 | 22 | 1 | 5 | /
O=C(O)CCC(=O)/C=C/c1ccccc1 | 31 | -4 | 32 | 8 | 0 | 3 | /
O=C(OCN1C(=O)c2ccccc2C1=O)C1CCCCC1 | 10 | 1 | 23 | 2 | 3 | 1 | /
CC1(C)C2([N+](=O)[O-])CN3CC1([N+](=O)[O-])CN(C2)C3c1ccccc1 (stereo not given) | -15 | -5 | -1 | -11 | -1 | -13 | /
c1ccc(CSc2nc3ccccc3[nH]2)cc1 | 12 | -12 | -12 | / | 18 | -4 | /
C=CCn1c(SCc2ccccc2C#N)nnc1-c1cc(Br)ccc1O | 44 | -24 | 44* | -28 | 5 | -9 | 23
CCOC(=O)C1(S(=O)(=O)c2ccccc2)CCN(Cc2ccc(Cl)cc2)CC1 | 43 | 23 | 48* | 27 | 24 | 0 | 20
Cc1cc(C)n(S(=O)(=O)c2ccc(C(C)(C)C)cc2)n1 | 28 | / | 43* | 0 | 0 | -10 | 38*
CCc1c(O)nc(SCC(=O)Nc2ccccc2)n(-c2ccccc2)c1=O | 14 | -33 | 20 | 7 | 18 | 8 | /
O=C(c1cc(-c2ccncc2)nc2ccccc12)N1CCN(c2ccccc2O)CC1 | 17 | -24 | 10 | 2 | 19 | 14 | /
Cc1cc(NS(=O)(=O)c2ccc(NC(=O)c3ccco3)cc2)nc(C)n1 | 11 | -7 | 14 | 4 | 13 | -9 | /
CCC(=O)NC(=S)Nc1cccc(NC(=O)c2ccccc2Cl)c1 | 47 | 0 | 45* | -7 | 30 | 6 | 23
CC1C/C(=N/NC(=O)c2ccc(CSc3nc4ccccc4[nH]3)cc2)CC(C)(C)C1 (stereo not given) | 18 | 31 | 5 | 23 | 11 | 10 | /
COc1ccccc1-n1cc(-c2ccccc2)c2c(=S)nc[nH]c21 | 41 | -38 | 48* | -27 | 31 | 5 | 14

Source: PubChem BioAssay
